# This is a sample that favours compounds with a hit; in the whole collection about 21% have one here.
# Pf growth 48h – P. falciparum growth inhibition at 48 hours (one generation); P. falciparum luciferase growth in erythrocytes, 48 h; Potency, µM (top dose mostly 28.7 µM), inactives show at the highest dose activity change, negative = inhibition, actives largely listed as inhibitors; hit rate 5.9% among 310,000; AID 504832; further: potency means the concentration at half of the fitted maximal effect; on the % scale 0 is the no-effect control and ±100 the full control effect
#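 Here the parasites carry a stable luciferase gene and grow inside erythrocytes in Albumax-based RPMI medium with compound for one erythrocytic cycle. Activity is scored as loss of luminescent signal.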
# Cycloheximide cs – counter-screen for Shiga toxin inhibitors: cycloheximide protein synthesis inhibition; cell reporter, cycloheximide protein synthesis inhibition counterscreen; max response, %; hit rate 12% among 300,000; in the data active means max response mostly above about 13%, no sharp cut-off; inactive means mostly below about 14%; further: read at 38.3 µM for the half of the compounds with a filed dose; 0% is about no effect
# Shiga toxin inh – inhibitors of Shiga toxin in Vero cells; Vero cells, Shiga toxin protein synthesis inhibition reporter; inhibition, % at 38.7 µM; hit rate 9.2% among 290,000; AID 2315; in the data active means inhibition mostly above about 28%, no sharp cut-off; inactive means mostly below about 43%; further: 0% is about no effect
# Pf growth 96h – P. falciparum growth inhibition at 96 hours. hit rate 6.9% among 320,000. P. falciparum luciferase reporter growth, 96 h. Potency, µM (titrated, usually from 28.7 µM), without a hit: top-dose activity change, negative = inhibition, hits mostly inhibitors; further: potency means the concentration at half of the fitted maximal effect; on the % scale 0 is the no-effect control and ±100 the full control effect
#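 Readout is luminescence from an integrated firefly luciferase in P. falciparum. Red cells, 2% hematocrit and 0.05% parasitemia final, were cultured with compound through two parasite generations (96 hours) at 37 C, 5% CO2.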
# * hit, by the source's call; ? = inconclusive; / = no result given; + = active, no number; [ ] = dose if it differs, or a comment. Unless noted, the call rests on the fitted dose curve; in most records, active means well fitted inhibition curve with a large enough effect; inconclusive means small, poorly fitted or top-dose-only effect, or another doubt; inactive means no such curve, though single readings can be large or run the other way.
SMILES,Pf growth 48h,Cycloheximide cs,Shiga toxin inh,Pf growth 96h
CC(C)C(NC(=O)c1c(F)cccc1F)C(=O)NCc1ccc(S(=O)(=O)N2CCOCC2)cc1 (stereo not given),?,/,/,5.4%
O=C(NC1(C(=O)NC2CCCC2)CCCCC1)c1ccc2c(c1)OCO2,-16.8%,-4.4,-19.4,9.28µM*
O=C(O)CCn1c(SCc2ccccc2)nc2ccccc21,33.6%,8.8,22.9*,14.7%
COc1cc(-c2nc3cc(C)ccn3c2NC2CCCCC2)ccc1-c1ccc(C(C)=O)cc1,5.22µM*,/,/,10.4µM*
O=C(Nc1ccc(Cn2cccn2)cc1)c1ccc(COc2ccccc2Br)cc1,-29.7%,12.6,51.1,11.7µM*
COc1ccc2cc3cc(C(=O)NC(C)C)oc3nc2c1,/,48.1*,75.5*,2.94µM*
Cc1ccc(OCc2ccc(-c3ccccc3)cc2)c([N+](=O)[O-])n1,32.1%,25.1*,29.2,18.8%
O=C(Cc1cccs1)Nc1ccc(F)cc1,27.4%,10.0*,8.5,?
CN(C)c1cccc(C(=O)OC(C(=O)Nc2ccc(Cl)cc2C(F)(F)F)c2ccccc2)c1 (stereo not given),?,0.2,-9.4,11.7µM*
CCOc1ccc(Nc2nc(N)nc(CCl)n2)cc1,?,42.8*,59.3*,?
COc1ccccc1Oc1ccc(Oc2ccccc2OC)cc1,-22.8%,40.8*,44.6,-28.1%
CCC(=O)Nc1ccc(NC(=O)CCc2ccccc2)cn1,6.8%,-2.9,/,?
Cc1ccccc1NC(=O)c1ccc2c(c1)CCN2S(C)(=O)=O,-13.9%,2.2,13.2,?
CN(C)c1ccc(NC(=O)/C=C/c2c(Cl)cccc2Cl)cc1,49.2%,40.7*,58.6*,3.2%
CCOc1ccc(NC(=O)Nc2cnccn2)cc1,35.8%,15.6*,59.3,-0.5%
COCCN(C(=O)c1ccc(OCC(C)C)cc1)c1c(N)n(Cc2ccccc2)c(=O)[nH]c1=O,1.8%,/,/,0.1%
CCn1cc(CNC(=O)c2cc(-c3cc(OC)ccc3OC)nc3ccccc23)c(C)n1,?,-4.0,-9.6,?
CCOC(=O)CNC(=O)N1CCCC(CCC(=O)NCc2ccc(F)c(F)c2)C1 (stereo not given),6.2%,-1.5,15.1,-8.8%
O=C(O)c1ccc(OS(=O)(=O)c2ccc(Cl)s2)cc1,30.1%,/,/,24.1%
O=C(Cc1ccc(S(=O)(=O)N2CCOCC2)s1)N(Cc1ccccc1)c1ccccc1,9.28µM*,/,/,2.33µM*
CCOc1ccc(C(=O)NCc2cccs2)cc1,17.1%,14.1,83.2*,0.657µM*
CC1CN(C(=O)COC(=O)c2nn(-c3ccccc3)c(=O)c3ccccc23)CC(C)O1 (stereo not given),-7.3%,10.0,16.0,3.5%
Cc1ccc(C)c(N2CCN(C(=O)c3cc4sccc4n3C)CC2)c1,?,19.3,57.4,36.6%
Cc1ccc(CNC(=O)C2CCC(=O)N(CCc3ccc(Cl)cc3)C2)cc1 (stereo not given),-11.6%,46.5*,85.3*,9.28µM*
CCSc1nc2c(c(=O)[nH]1)C(c1cccnc1)C(C(=O)OC)=C(C)N2 (stereo not given),-9.4%,-3.3,-8.4,124.5%
SMILES,Pf growth 48h,Cycloheximide cs,Shiga toxin inh,Pf growth 96h
CC(C)(C)OC(=O)CN1C(=O)C(Sc2n[nH]c(-c3ccccc3)n2)CCc2ccccc21 (stereo not given),?,-3.7,-10.1,1.47µM*
O=[N+]([O-])c1ccc(S(=O)(=O)NNC(=S)NCCc2ccccc2)cc1,6.2%,4.9,1.4,-25.9%
COc1ccc(C2Nc3ccccc3C(=O)N2Cc2ccco2)cc1COc1ccc([N+](=O)[O-])cc1 (stereo not given),?,18.1,20.8,5.86µM*
CC(=O)n1cc(/C=N/NC(=O)c2ccc([N+](=O)[O-])cc2)c2ccccc21,29.8%,-3.2,19.5,-7.6%
CCOC(=O)c1c(NC(=S)Nc2ccccc2)sc2c1CCN(CCc1ccccc1)C2,13.1µM*,-6.9,-21.8,2.33µM*
COc1cc(C(=O)NC2CCCC2)c(Br)c(OC)c1OC,-2.5%,-1.3,-7.4,1.3%
Cc1cc(C)n(CCc2nc(-c3cccs3)cs2)n1,7.3%,11.5,40.1*,4.4%
Cc1ccc(C(=O)N/C(=C\c2ccc(-c3ccccc3[N+](=O)[O-])o2)C(=O)NCCN(C)C)cc1,1.47µM*,12.5*,18.2,?
CC(C)(C)C(=O)COC(=O)C1=NN(c2ccccc2)C(=O)CC1,-4.2%,4.3,10.9,11.0%
COc1ccc(NS(=O)(=O)c2cc(NC(=O)c3sccc3C)ccc2N2CCOCC2)cc1,10.4µM*,10.1,-6.4,?
CCN1CCN(Cc2ccc(C)cc2)CC1,4.1%,-1.2,-9.7,5.22µM*
COc1cccc(CC2(CO)CCCN(Cc3c(C)cc(C)cc3-n3cccn3)C2)c1 (stereo not given),?,1.2,-11.5,?
COc1ccc(/C=C2/C(=O)N(CC3CCCO3)C(=S)N2C)c(OC)c1 (stereo not given),6.9%,-2.8,1.2,0.0%[5.75 µM]
CCOc1ccccc1NC(=O)C(OC(=O)C1CC1)c1ccccc1 (stereo not given),?,0.4,-0.7,-11.7%
CCCC1(C(=O)OCC)NC(c2ccc(N(C)C)cc2)C2C(=O)N(c3ccccc3)C(=O)C21 (stereo not given),?,-0.7,8.0,/
O=C(Nc1ccccc1N1CCCC1)c1ccc([N+](=O)[O-])cc1Cl,?,4.3,7.2,41.6%
CCCC(=O)O[C@]1(C(=O)CCl)[C@@H](C)C[C@H]2[C@@H]3CCC4=CC(=O)C=C[C@]4(C)[C@@]3(F)C(=O)C[C@@]21C,1.65µM*,-1.1,29.0,1.31µM*
CCn1cc(C(=O)O)c(=O)c2cc(F)c(N3CCN(C(=S)NC(=O)c4ccccc4)CC3)cc21,?,0.9,23.1,?
O=c1c2[nH]cnc2n(-c2cccc(Br)c2)c(=O)n1Cc1ccccc1,-7.1%,-2.5,-7.6,-24.3%
Cn1c(=O)c2c(nc(SCC(=O)NCc3ccc4c(c3)OCO4)n2Cc2ccc(Cl)cc2)n(C)c1=O,9.28µM*,-1.4,1.2,-9.6%
NS(=O)(=O)c1ccc(CNC(=O)c2ccncc2)cc1,17.4%,-2.7,-13.5,51.7%
CCCc1nc2c(=O)n(C)c(=O)[nH]c2n1CCC,/,-1.5,-3.3,10.4µM*
CCN(CC(=O)Nc1c(F)cccc1F)C(=O)c1nc2nccc(C)n2n1,5.8%,/,/,52.3%
COc1ccccc1N1CCN(S(=O)(=O)CCNC(=O)c2cccc(F)c2)CC1,-25.8%,/,/,-6.3%
Cc1ccc2nc(-c3cccc(S(=O)(=O)N(C)C)c3)cn2c1,-2.9%,53.9*,+,35.1%
SMILES,Pf growth 48h,Cycloheximide cs,Shiga toxin inh,Pf growth 96h
Cc1ccc(S(=O)(=O)Nc2ccc(Br)cc2/C=N/n2cnnc2)cc1,0.0%,-0.4,-8.2,3.7µM*
CCn1cc(C(=O)N[C@H](C(=O)NCCCN2CCOCC2)C(C)C)c(=O)c2cc3c(cc21)OCO3,?,1.0,-6.5,17.8%
C=C1CCC2[C@](C)(CO)C(O)CC[C@]2(C)C1C/C=C1/C(=O)OCC1O (stereo not given in full),?,/,/,15.1µM*
CC(=O)Nc1ccc(C(=O)OCc2ccccc2Br)cc1,3.1%,27.1*,58.5*,30.7%[5.75 µM]
O=C(NC1CCCC1)c1cc(-c2ccc(Cl)c(Cl)c2)on1,9.6%,26.7*,45.4*,47.6%
CCCC1(C(=O)OC)NC(c2cc(OC)c(OC)c(OC)c2)C2C(=O)N(CC)C(=O)C21 (stereo not given),-0.7%,-1.5,1.2,47.2%
O=C1NC(=O)C(CCc2ccncc2)(CCc2ccncc2)C(=O)N1CCc1ccccc1,?,-2.8,-10.9,2.94µM*
CCNC(=O)CC1C(=O)N(c2ccccc2)C(=O)N1CCOC (stereo not given),29.9%,0.5,-5.0,11.3%

# Screening results: PubChem, National Center for Advancing Translational Sciences (NCATS)
